# Results: PubChem BioAssay (NCATS)
# Results filed as inconclusive are left out. Entries that show only a call come without a potency. Calls of active or inactive are those of the source. Calls follow the shape of the dose curve; as a rule, active = well fitted curve in the direction sought with a large enough effect; inconclusive = small, poorly fitted or top-dose-only effect, or another doubt; inactive = no such curve, though single readings can be large; an effect the other way counts as inactive or inconclusive. Where a SMILES comes first, the peptide text is derived from it. The star is where a group is joined. AFC = O=c1cc(C(F)(F)F)c2ccc(N*)cc2o1
# How the values were obtained:
# [1] = P-glycoprotein substrates identified in KB-3-1 adenocarcinoma cell line, qHTS therapeutic library screen (AID 1346986); also: nearly all actives have a fitted effect of over 60% in size
# Procedure, shortened: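 KB-3-1 parental cells and P-gp-overexpressing KB-8-5-11 (colchicine omitted during assay) plated at 500 cells/well, dosed in dose-response, incubated 72 h at 37 degree C. CellTiter-Glo luminescence read; KB-8-5-11 also tested with tariquidar.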
# [2] = P-glycoprotein substrates identified in KB-8-5-11 adenocarcinoma cell line, qHTS therapeutic library screen (AID 1346987); also: nearly all actives have a fitted effect of over 65% in size; as to activity change, negative = cytotoxicity: series mostly up to about 44 µM
# Procedure, shortened: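 P-gp-mediated resistance screen: KB-8-5-11 cells treated 72 h with compounds in dose-response. CellTiter-Glo viability.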
smiles,measurement,setting,value
[N-]=[N+]=N[C@]1(CO)O[C@@H](n2ccc(=O)[nH]c2=O)[C@@H](O)[C@@H]1O,Potency,[1],inactive
same,Potency,[2],inactive
CC1(C)CC[C@@]2(C(=O)O[C@@H]3O[C@H](CO)[C@@H](O)[C@H](O)[C@H]3O)C(C1)C1=CCC3[C@@]4(C)CC[C@@H](O[C@@H]5O[C@H](C(=O)O)[C@@H](O[C@@H]6OC[C@@H](O)[C@H](O)[C@H]6O)[C@H](O[C@@H]6OC[C@](O)(CO)[C@H]6O)[C@H]5O)C(C)(C)C4CC[C@@]3(C)[C@]1(C)C[C@H]2O (stereo not given in full),outcome,[1],inactive [at 9.29 µM]
same,outcome,[2],inactive [at 9.29 µM]
CC(O)CO[C@@H]1O[C@H](CO)[C@@H](O)[C@H](O)[C@H]1O (stereo not given in full),Potency,[1],inactive
same,Potency,[2],inactive
COc1ccc(CN2C(=O)C(=O)c3cc(S(=O)(=O)N4CCC[C@H]4COc4cccnc4)ccc32)cc1,Potency,[1],inactive
same,Potency,[2],inactive
CC(C)=CCC(O)/C(C)=C/CO[C@@H]1O[C@H](CO)[C@@H](O)[C@H](O)[C@H]1O (stereo not given in full),Potency,[1],inactive
same,Potency,[2],inactive
CC(=O)N[C@@H](Cc1c[nH]c2ccccc12)C(=O)N[C@@H](CCC(=O)O)C(=O)N[C@@H](Cc1cnc[nH]1)C(=O)N[C@@H](CC(=O)O)C(=O)Nc1ccc2c(C(F)(F)F)cc(=O)oc2c1 (Ac-WEHD-{AFC}),Potency,[1],inactive
same,Potency,[2],inactive
C[C@@H]1O[C@@H](OC[C@H]2O[C@@H](OC(CCCCc3ccc(O)cc3)CCc3ccc(O)cc3)[C@H](O)[C@@H](O)[C@@H]2O)[C@H](O)[C@H](O)[C@H]1O (stereo not given in full),Potency,[1],inactive
same,Potency,[2],inactive
CC(=O)C12OC(C)(C)OC1CC1C3CCC4=CC(=O)C=CC4(C)C3(F)C(O)CC12C (stereo not given),Potency,[1],inactive
same,Potency,[2],inactive
CC/C=C\CC1C(=O)C=CC1(CCCCCCCC(=O)O)OC(C)=O (stereo not given),Potency,[1],inactive
same,Potency,[2],inactive
CC#CC(=O)N1CCC[C@H]1c1nc(-c2ccc(C(=O)Nc3ccccn3)cc2)c2c(N)nccn12,Potency,[1],inactive
same,Potency,[2],inactive
COc1cc(Nc2nc3ccccc3nc2NS(=O)(=O)c2ccc(NC(=O)c3ccc(OC)c(C)c3)cc2)cc(OC)c1,Potency,[1],inactive
same,Potency,[2],inactive
COC1=CC(=O)CC(C)C12Oc1cc(OC)cc(O)c1C2=O (stereo not given),Potency,[1],inactive
same,Potency,[2],inactive
C=C1CC23CC1CCC2C12OC(=O)C(C)(CCC1O)C2C3C(=O)O (stereo not given),Potency,[1],inactive
same,Potency,[2],inactive
CCc1c(-c2ccccc2)c(-c2ccccc2)nn1-c1ccccc1-c1cccc(OCC(=O)O)c1,Potency,[1],inactive
same,Potency,[2],inactive
COC(=O)C1=CO[C@@H](O[C@@H]2O[C@H](CO)[C@@H](O)[C@H](O)[C@H]2O)C2C1C(=O)C[C@H]2C (stereo not given in full),Potency,[1],inactive
same,Potency,[2],inactive
CNC12CC3C[C@@](C)(C1)C[C@](C)(C3)C2,Potency,[1],inactive
same,Potency,[2],inactive
CCn1cc(NC(=S)Nc2cc(Cl)ccc2OC)c(C(N)=O)n1,Potency,[1],inactive
same,Potency,[2],inactive
CC1(C)CCCC2(C)C1C(O)C=C(CO)C2(O)CO (stereo not given),Potency,[1],inactive
same,Potency,[2],inactive
OC1CCC(Nc2ncc3nc(Nc4c(F)cc(F)cc4F)n([C@H]4CCOC4)c3n2)CC1 (stereo not given in full),Potency,[1],inactive
same,Potency,[2],inactive
C[C@@H]1O[C@@H](O[C@@H]2CO[C@@H](O[C@H]3CC[C@@]4(C)C(CC[C@]5(C)C4CC=C4[C@@H]6CC(C)(C)CC[C@]6(C(=O)O[C@@H]6O[C@H](CO)[C@@H](O)[C@H](O)[C@H]6O)CC[C@]45C)[C@]3(C)CO)[C@H](O)[C@H]2O[C@@H]2O[C@H](CO)[C@@H](O)[C@H](O)[C@H]2O)[C@H](O)[C@H](O)[C@H]1O (stereo not given in full),outcome,[1],inactive [at 9.29 µM]
same,"activity change, negative = cytotoxicity",[2],4.08% [at 9.29 µM] (inactive)
CC1=C2C(O)C(=O)OC(c3ccoc3)C2(C)CCC1O (stereo not given),Potency,[1],inactive
same,Potency,[2],inactive
CC(C)=CCC/C(C)=C/CCC1(C)Oc2c(c(O)cc3c2CN(C(CCC(=O)O)C(=O)O)C3=O)CC1O (stereo not given),Potency,[1],inactive
same,Potency,[2],inactive
C[C@@H]1O[C@@H](O[C@H]2[C@H](O)[C@@H](O[C@@H]3O[C@H](CO)[C@@H](O)[C@H](O[C@@H]4O[C@H](CO)[C@@H](O)[C@H](O)[C@H]4O)[C@H]3O)[C@H](O[C@H]3CC[C@@]4(C)C(=CC[C@@H]5C4CC[C@@]4(C)C5C[C@@H]5OC6(CC[C@@](C)(CO[C@@H]7O[C@H](CO)[C@@H](O)[C@H](O)[C@H]7O)O6)[C@@H](C)[C@@H]54)C3)O[C@@H]2CO)[C@H](O)[C@H](O)[C@H]1OC1OC(CO)C(O)C(O)C1O (stereo not given in full),outcome,[1],inactive [at 9.29 µM]
same,outcome,[2],inactive [at 9.29 µM]
CC(CO)C1CCC2(C)CC3C(CO)CC(O)C3C(C)(O)C/C=C/12 (stereo not given),Potency,[1],inactive
same,Potency,[2],inactive
CCOCc1cc(OC)c(-c2ccc(C[C@H](NC(=O)c3c(F)cccc3F)C(=O)O)cc2)c(OC)c1,Potency,[1],inactive
same,Potency,[2],inactive
Cc1c2cc(c(C(=O)O)c1C)OC1OC(C(O)C(O)C1O)C(O)C(O)C1OC(O2)C(O)C(O)C1O (stereo not given),Potency,[1],inactive
same,Potency,[2],inactive
Cc1cc(Cl)ccc1COc1ccnn1-c1cc(C(=O)O)ccn1,Potency,[1],inactive
same,Potency,[2],inactive
CC(=O)OC[C@H]1O[C@H](O[C@]2(CO)O[C@H](CO)[C@@H](OC(=O)/C=C/c3ccccc3)[C@@H]2O)[C@H](O)[C@@H](O)[C@@H]1O,Potency,[1],inactive
same,Potency,[2],inactive
C/C(=C\CCC(C)CCO)C(=O)O[C@@H]1[C@@H](O)[C@H](OC2OC=C(C(=O)O)C3CCC(C)(O)C23)O[C@H](CO)[C@H]1O (stereo not given in full),Potency,[1],inactive
same,Potency,[2],inactive
COc1nc2sc(C(=O)NC3CC3)c(N)c2c(C)c1Cl,Potency,[1],inactive
same,Potency,[2],inactive
C=C1C(O)C[C@@H]2C(C(=O)O)=CO[C@@H](O[C@@H]3O[C@H](CO)[C@@H](O)[C@H](O)[C@H]3OC(=O)c3ccc(O)cc3)[C@H]12 (stereo not given in full),Potency,[1],inactive
same,Potency,[2],inactive
CC(=O)OC1/C(C)=C/C(=O)C(OC(C)=O)C(C)(C)/C=C/C(C)C(=O)C2(OC(C)=O)CC(C)C(OC(=O)c3ccccc3)C12 (stereo not given),Potency,[1],inactive
same,Potency,[2],inactive
CC(=O)c1cc2c(cc1O)OC(C)(C)C=C2,Potency,[1],inactive
same,Potency,[2],inactive
CC1C(OC(=O)c2ccccc2)C(O)C2C(C(=O)O)=COC(OC3OC(CO)C(O)C(O)C3O)C12 (stereo not given),Potency,[1],inactive
same,Potency,[2],inactive
CCOC(=O)C(CCc1ccccc1)NC(C)C(=O)N1C(=O)N(C)CC1C(=O)O (stereo not given),Potency,[1],inactive
same,Potency,[2],inactive
CC1=C(C(=O)O)/C(=C\CO[C@@H]2O[C@H](CO)[C@@H](O)[C@H](O)[C@H]2O)C(OC(=O)/C=C\c2ccc(O)cc2)C1 (stereo not given in full),Potency,[1],inactive
same,Potency,[2],inactive
O=C1NC2CCc3nc4ccccc4c(=O)n3C2=Nc2ccccc21 (stereo not given),Potency,[1],inactive
same,Potency,[2],inactive
CC[C@@H](O)C[C@@H]1C(C)=C[C@@H]2CCCC[C@@H]2[C@@]1(C)C(=O)O,Potency,[1],inactive
same,Potency,[2],inactive
CC(=O)N[C@@H](CCCCN)C(=O)N(C)[C@@H](CC(C)C)C(=O)N[C@H](C(=O)N(C)[C@@H](Cc1ccccc1)C(=O)N[C@H](Cc1ccccc1)C(N)=O)C(C)C,outcome,[1],inactive [at 5.11 µM]
same,outcome,[2],inactive [at 5.11 µM]
CC(=O)CC1CCC(C(C)C(=O)OCC(O)CO)O1 (stereo not given),Potency,[1],inactive
same,Potency,[2],inactive
COc1cc(C(=O)O)ccc1OC1OC(CO)C(O)C(O)C1O (stereo not given),Potency,[1],inactive
same,Potency,[2],inactive
O=C(O[C@H]1[C@@H]2C=CO[C@@H](O[C@@H]3O[C@H](CO)[C@@H](O)[C@H](O)[C@H]3O)[C@@H]2[C@@]2(CO)O[C@@H]12)c1ccccc1,Potency,[1],inactive
same,Potency,[2],inactive
COc1ccc(/C=C\C(=O)O)c(O[C@@H]2O[C@H](CO)[C@@H](O)[C@H](O)[C@H]2O)c1,Potency,[1],inactive
same,Potency,[2],inactive
CCCOc1ccc(-c2nc(OC)c3ccccc3n2)cc1,Potency,[1],inactive
same,Potency,[2],inactive
CC(C)(C)c1ccc(S(=O)(=O)Nc2ccc(Cl)cc2C(=O)c2cc[n+]([O-])cc2)cc1,Potency,[1],inactive
same,Potency,[2],inactive
C[C@@H]1N[C@H]2N(C1=O)c1ccccc1[C@@]2(O)C[C@@H]1C(=O)N[C@@H](C)c2nc3ccccc3c(=O)n21,Potency,[1],inactive
same,Potency,[2],inactive
CC(=O)OC/C=C(\C)C(CC1C(C)=C(OC(C)=O)C(=O)C2C(C)(C)C(O)CCC12C)OC(C)=O (stereo not given),Potency,[1],inactive
same,Potency,[2],inactive
CC(=O)OC1C(O)C2C(C)C3=CC(=O)OC3(O)CC2C2(C)CCCC(C)(CO)C12 (stereo not given),Potency,[1],inactive
same,Potency,[2],inactive
C[C@@H]1O[C@@H](O[C@H]2[C@H](O[C@H]3[C@H](O)[C@@H](C(=O)O)O[C@@H](O[C@H]4CC[C@@]5(C)C(CC[C@]6(C)C5CC[C@]57OC[C@@]8(CCC(C)(C)CC85)[C@H](O)C[C@]76C)C4(C)C)[C@@H]3O[C@@H]3O[C@H](CO)[C@@H](O[C@@H]4OC[C@@H](O)[C@H](O)[C@H]4O)[C@H](O)[C@H]3O)O[C@H](CO)[C@H](O)[C@@H]2O)[C@H](O)[C@H](O)[C@H]1O (stereo not given in full),outcome,[1],inactive [at 9.29 µM]
same,"activity change, negative = cytotoxicity",[2],2.43% [at 9.29 µM] (inactive)
CCC(Nc1ncnc2nc[nH]c12)c1nc2cccc(F)c2c(=O)n1-c1ccccc1 (stereo not given),Potency,[1],inactive
same,Potency,[2],inactive
CC1=CCC(C(C)(C)O[C@@H]2O[C@H](CO[C@@H]3O[C@@H](C)[C@H](O)[C@@H](O)[C@H]3O)[C@@H](O)[C@H](O)[C@H]2O)CC1 (stereo not given in full),Potency,[1],inactive
same,Potency,[2],inactive
OC[C@H]1O[C@@H](OC[C@H]2O[C@@H](OC/C=C/c3ccccc3)[C@H](O)[C@@H](O)[C@@H]2O)[C@@H](O)[C@@H]1O,Potency,[1],inactive
same,Potency,[2],inactive
CC(=O)O[C@H]1[C@H](O[C@H]2[C@@H]3C=CO[C@@H](O[C@@H]4O[C@H](CO)[C@@H](O)[C@H](O)[C@H]4O)[C@@H]3[C@@]3(CO)O[C@@H]23)O[C@@H](C)[C@H](OC(=O)/C=C/c2ccccc2)[C@H]1OC(=O)/C=C/c1ccccc1,outcome,[1],inactive [at 9.29 µM]
same,outcome,[2],inactive [at 9.29 µM]
Nc1nc2c(ncn2[C@@H]2O[C@@H]3COP(=O)(O)O[C@H]3[C@H]2O)c(=O)[nH]1,Potency,[1],inactive
same,Potency,[2],inactive
CC(=O)N[C@H]1[C@H](O[C@H]2CC[C@@]3(C)C(CC[C@]4(C)C3CC=C3[C@@H]5CC(C)(C)CC[C@]5(C(=O)OC5OCC(O)C(O)C5O)CC[C@]34C)C2(C)C)O[C@H](COC2OC(C)C(O)C(OC3OC(C)C(O)C(O)C3O)C2O)[C@@H](O)[C@@H]1O (stereo not given in full),outcome,[1],inactive [at 9.29 µM]
same,"activity change, negative = cytotoxicity",[2],4.96% [at 9.29 µM] (inactive)
